# Columns and labels:
# [1] = target: Tyrosine-protein kinase SYK (Homo sapiens) (UniProt P43405); details: at 10 µM
# [2] = target: T1, Serine/threonine-protein kinase TAO1 (Homo sapiens) (UniProt Q7L7X3); details: at 1 µM
# T1 sequence (whole entry): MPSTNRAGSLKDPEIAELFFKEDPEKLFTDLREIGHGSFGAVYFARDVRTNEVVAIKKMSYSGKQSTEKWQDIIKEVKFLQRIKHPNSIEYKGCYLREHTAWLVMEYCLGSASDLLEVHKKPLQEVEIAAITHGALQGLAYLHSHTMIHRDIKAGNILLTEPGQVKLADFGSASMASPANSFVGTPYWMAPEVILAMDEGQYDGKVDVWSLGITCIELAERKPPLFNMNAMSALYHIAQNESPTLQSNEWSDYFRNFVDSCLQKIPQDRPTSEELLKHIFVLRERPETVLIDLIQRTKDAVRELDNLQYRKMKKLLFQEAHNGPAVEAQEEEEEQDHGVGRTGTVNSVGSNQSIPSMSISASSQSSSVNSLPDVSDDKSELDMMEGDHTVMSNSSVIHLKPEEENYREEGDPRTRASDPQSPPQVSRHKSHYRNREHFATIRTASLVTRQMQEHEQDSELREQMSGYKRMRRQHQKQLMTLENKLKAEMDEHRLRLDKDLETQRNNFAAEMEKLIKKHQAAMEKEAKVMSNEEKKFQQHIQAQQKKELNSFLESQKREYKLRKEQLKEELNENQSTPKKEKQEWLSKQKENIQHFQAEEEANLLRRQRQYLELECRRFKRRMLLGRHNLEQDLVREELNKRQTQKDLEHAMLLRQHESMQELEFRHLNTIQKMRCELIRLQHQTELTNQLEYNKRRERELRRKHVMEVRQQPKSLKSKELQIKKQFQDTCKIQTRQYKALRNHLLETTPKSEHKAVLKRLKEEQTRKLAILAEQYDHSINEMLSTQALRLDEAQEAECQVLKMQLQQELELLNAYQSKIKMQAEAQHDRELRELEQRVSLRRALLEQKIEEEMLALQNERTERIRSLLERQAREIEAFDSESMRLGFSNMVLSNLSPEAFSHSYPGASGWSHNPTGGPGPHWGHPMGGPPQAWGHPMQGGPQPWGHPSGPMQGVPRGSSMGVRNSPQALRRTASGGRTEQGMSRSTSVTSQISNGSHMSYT
# [3] = target: T2, Serine/threonine-protein kinase TAO2 (Homo sapiens) (UniProt Q9UL54); details: at 1 µM
# T2 sequence (whole entry): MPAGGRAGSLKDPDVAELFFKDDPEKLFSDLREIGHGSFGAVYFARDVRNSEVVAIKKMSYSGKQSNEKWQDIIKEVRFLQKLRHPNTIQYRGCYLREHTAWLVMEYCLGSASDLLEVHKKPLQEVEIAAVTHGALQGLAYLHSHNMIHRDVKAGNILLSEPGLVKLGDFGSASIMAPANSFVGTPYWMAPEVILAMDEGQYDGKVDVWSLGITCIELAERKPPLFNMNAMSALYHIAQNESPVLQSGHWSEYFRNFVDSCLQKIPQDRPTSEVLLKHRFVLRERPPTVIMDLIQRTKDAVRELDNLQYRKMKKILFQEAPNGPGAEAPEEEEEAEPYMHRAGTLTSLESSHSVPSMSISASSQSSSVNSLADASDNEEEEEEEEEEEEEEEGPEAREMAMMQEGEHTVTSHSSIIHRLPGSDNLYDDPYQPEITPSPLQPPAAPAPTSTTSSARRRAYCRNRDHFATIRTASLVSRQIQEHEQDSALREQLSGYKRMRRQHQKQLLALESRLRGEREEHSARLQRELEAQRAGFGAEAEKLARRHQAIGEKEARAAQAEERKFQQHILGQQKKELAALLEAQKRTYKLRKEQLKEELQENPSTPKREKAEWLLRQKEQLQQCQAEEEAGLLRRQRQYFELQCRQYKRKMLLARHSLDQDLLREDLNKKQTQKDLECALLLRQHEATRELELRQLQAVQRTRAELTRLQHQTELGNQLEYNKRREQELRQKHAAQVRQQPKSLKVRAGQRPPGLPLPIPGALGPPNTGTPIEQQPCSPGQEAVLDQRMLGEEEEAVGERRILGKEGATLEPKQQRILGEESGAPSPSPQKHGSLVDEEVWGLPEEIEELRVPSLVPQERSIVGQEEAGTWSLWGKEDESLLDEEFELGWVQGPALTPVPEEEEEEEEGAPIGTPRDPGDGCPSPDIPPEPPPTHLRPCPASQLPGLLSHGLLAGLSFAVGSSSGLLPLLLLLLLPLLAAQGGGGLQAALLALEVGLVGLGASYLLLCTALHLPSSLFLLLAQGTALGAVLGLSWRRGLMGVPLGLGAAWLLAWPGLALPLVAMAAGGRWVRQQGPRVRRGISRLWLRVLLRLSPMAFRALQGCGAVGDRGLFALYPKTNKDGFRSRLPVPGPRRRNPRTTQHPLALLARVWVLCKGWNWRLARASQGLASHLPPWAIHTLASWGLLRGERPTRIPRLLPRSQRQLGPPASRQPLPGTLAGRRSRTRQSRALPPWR
# [4] = target: T2, Serine/threonine-protein kinase TAO2 (Homo sapiens); details: at 10 µM
# [5] = target: T3, Serine/threonine-protein kinase TAO3 (Homo sapiens) (UniProt Q9H2K8); details: at 1 µM
# T3 sequence (whole entry): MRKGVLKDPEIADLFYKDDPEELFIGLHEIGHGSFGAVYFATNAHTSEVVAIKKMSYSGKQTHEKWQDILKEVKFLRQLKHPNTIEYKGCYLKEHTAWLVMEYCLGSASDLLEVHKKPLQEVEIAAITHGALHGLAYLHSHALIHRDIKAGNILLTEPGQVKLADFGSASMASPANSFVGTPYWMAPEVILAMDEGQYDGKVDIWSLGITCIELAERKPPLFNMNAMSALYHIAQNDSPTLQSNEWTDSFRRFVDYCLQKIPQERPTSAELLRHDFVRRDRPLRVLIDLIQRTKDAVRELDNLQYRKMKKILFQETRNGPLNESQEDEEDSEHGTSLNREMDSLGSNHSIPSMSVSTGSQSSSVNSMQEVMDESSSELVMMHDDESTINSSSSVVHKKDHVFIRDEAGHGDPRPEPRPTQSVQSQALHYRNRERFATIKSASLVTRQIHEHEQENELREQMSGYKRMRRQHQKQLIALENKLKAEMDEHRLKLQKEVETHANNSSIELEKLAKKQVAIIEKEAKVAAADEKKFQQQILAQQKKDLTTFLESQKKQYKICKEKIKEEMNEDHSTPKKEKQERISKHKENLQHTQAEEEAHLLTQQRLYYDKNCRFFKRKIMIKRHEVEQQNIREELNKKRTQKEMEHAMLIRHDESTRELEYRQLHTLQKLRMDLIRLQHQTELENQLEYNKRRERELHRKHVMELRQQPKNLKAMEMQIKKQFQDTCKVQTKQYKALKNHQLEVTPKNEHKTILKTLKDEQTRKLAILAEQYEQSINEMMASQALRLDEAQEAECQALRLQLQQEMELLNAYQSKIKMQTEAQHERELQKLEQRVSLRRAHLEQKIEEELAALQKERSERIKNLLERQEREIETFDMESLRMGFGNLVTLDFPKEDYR
# [6] = target: T4, Serine/threonine-protein kinase TBK1 (Homo sapiens) (UniProt Q9UHD2); details: at 1 µM
# T4 sequence (whole entry): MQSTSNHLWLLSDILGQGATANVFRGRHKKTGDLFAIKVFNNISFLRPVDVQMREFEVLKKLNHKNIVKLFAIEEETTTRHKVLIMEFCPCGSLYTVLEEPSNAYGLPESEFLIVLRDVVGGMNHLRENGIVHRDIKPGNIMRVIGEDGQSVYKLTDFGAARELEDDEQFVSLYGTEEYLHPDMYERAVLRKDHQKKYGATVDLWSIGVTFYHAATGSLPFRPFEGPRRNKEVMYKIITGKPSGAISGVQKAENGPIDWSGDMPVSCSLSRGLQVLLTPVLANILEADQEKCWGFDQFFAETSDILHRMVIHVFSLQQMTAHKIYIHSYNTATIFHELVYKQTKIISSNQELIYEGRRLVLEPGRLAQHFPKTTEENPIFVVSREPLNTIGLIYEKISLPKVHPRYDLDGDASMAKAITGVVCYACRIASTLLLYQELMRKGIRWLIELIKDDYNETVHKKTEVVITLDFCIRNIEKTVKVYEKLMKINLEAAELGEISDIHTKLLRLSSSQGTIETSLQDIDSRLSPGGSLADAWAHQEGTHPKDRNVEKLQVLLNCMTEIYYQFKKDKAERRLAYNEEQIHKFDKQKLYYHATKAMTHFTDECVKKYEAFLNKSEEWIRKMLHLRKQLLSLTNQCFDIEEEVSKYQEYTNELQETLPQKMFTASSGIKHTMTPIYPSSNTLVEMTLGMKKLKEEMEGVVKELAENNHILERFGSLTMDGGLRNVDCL
# [7] = target: T4, Serine/threonine-protein kinase TBK1 (Homo sapiens); details: at 10 µM
# [8] = target: T5, TGF-beta receptor type-1 (Homo sapiens) (UniProt P36897); details: at 1 µM
# T5 sequence (whole entry): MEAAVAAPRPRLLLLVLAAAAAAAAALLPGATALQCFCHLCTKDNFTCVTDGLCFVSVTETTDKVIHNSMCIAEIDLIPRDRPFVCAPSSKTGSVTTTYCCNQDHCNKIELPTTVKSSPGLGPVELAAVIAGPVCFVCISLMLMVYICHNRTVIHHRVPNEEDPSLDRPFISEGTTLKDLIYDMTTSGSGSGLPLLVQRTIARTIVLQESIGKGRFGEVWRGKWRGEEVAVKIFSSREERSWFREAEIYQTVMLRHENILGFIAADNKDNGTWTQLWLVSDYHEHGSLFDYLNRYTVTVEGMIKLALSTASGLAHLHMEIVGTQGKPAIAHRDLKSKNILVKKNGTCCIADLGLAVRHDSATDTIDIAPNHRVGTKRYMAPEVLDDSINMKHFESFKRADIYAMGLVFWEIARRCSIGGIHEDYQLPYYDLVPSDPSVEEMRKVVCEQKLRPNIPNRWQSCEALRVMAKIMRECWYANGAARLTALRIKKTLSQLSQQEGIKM
# [9] = target: T5, TGF-beta receptor type-1 (Homo sapiens); details: at 10 µM
# [10] = target: Insulin-like growth factor 1 receptor (Homo sapiens) (UniProt P08069); details: at 1 µM
# Sequence of Insulin-like growth factor 1 receptor (Homo sapiens) (P08069 31-736 limits assumed): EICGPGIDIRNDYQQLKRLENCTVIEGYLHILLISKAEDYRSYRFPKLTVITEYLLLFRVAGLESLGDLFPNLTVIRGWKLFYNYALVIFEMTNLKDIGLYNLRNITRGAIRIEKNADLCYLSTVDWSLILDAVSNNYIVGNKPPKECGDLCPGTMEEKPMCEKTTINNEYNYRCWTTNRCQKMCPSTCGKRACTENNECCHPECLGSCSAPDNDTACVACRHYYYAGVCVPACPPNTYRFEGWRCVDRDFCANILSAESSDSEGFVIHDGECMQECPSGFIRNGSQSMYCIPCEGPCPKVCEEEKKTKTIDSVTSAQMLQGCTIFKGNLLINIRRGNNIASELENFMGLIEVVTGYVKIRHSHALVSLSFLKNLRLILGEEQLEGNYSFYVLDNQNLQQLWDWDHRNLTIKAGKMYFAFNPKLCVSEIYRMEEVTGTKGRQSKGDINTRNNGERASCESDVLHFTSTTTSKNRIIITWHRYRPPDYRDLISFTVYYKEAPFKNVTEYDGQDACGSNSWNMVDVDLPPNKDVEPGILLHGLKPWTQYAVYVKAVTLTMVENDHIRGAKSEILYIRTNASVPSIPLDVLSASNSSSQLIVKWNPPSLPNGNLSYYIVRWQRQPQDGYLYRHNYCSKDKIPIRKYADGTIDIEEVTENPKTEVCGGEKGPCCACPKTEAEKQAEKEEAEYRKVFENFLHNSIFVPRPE
# Sequence of Insulin-like growth factor 1 receptor (Homo sapiens) (P08069 741-1367 limits assumed): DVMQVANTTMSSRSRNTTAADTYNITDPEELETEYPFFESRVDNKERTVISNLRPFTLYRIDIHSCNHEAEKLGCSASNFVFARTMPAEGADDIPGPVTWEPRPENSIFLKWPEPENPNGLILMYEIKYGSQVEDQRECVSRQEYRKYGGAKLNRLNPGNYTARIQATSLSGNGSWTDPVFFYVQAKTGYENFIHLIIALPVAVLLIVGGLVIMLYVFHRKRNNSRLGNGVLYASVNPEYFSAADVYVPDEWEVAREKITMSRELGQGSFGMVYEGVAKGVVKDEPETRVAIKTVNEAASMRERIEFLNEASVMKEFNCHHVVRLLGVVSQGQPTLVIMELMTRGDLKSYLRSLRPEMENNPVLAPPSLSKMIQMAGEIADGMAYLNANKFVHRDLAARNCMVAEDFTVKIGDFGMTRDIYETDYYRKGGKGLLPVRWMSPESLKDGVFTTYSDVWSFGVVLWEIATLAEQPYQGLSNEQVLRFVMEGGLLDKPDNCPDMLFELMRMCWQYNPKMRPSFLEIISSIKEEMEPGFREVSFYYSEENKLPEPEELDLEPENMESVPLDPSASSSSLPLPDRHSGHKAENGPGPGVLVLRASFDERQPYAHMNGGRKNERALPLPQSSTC
# [11] = target: Insulin-like growth factor 1 receptor (Homo sapiens) (UniProt P08069); details: at 10 µM
# [12] = target: T6, Inhibitor of nuclear factor kappa-B kinase subunit alpha (Homo sapiens) (UniProt O15111); details: at 1 µM
# T6 sequence (whole entry): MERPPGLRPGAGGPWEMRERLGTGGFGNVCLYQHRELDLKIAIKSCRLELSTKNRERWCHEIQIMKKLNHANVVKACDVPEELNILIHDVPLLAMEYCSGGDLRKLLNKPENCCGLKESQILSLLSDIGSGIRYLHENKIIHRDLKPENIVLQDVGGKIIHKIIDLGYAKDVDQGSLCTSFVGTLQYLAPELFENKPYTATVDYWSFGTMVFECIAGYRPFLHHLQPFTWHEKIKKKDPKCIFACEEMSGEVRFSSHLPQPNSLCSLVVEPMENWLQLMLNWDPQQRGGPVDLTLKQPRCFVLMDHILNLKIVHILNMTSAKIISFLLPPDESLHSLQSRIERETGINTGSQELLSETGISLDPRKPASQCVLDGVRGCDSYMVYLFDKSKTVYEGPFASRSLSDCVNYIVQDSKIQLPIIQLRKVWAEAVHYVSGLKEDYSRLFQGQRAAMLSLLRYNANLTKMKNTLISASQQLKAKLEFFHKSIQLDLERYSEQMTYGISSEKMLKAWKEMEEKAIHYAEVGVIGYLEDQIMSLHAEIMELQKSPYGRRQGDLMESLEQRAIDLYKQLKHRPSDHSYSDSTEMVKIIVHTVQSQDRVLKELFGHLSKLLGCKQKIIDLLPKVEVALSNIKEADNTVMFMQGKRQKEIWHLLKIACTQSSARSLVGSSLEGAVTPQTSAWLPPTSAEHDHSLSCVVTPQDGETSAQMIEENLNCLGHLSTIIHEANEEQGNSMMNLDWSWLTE
# [13] = target: T7, Inhibitor of nuclear factor kappa-B kinase subunit beta (Homo sapiens) (UniProt O14920); details: at 1 µM
# T7 sequence (whole entry): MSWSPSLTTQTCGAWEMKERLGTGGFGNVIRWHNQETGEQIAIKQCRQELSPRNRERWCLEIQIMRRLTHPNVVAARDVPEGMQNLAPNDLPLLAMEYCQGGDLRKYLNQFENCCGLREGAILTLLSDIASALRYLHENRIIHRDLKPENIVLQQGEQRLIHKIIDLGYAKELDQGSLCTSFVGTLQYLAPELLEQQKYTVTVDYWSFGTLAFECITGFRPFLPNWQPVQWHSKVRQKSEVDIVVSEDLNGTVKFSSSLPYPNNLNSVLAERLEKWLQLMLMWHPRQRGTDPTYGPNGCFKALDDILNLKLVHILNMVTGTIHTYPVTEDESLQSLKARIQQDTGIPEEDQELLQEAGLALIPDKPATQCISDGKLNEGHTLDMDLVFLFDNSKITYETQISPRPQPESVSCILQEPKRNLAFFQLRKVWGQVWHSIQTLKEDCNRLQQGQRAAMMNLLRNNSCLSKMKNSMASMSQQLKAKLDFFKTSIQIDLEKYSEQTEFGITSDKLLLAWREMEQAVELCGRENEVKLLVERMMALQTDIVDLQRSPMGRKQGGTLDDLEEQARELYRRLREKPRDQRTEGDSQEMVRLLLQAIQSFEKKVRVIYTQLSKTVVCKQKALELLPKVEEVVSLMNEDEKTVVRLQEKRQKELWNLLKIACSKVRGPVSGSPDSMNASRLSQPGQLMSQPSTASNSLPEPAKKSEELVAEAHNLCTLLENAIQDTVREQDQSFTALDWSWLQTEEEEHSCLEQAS
# [14] = target: T7, Inhibitor of nuclear factor kappa-B kinase subunit beta (Homo sapiens); details: at 10 µM
# [15] = target: Insulin receptor (Homo sapiens) (UniProt P06213); details: at 1 µM
# Sequence of Insulin receptor (Homo sapiens) (P06213 28-758 limits assumed): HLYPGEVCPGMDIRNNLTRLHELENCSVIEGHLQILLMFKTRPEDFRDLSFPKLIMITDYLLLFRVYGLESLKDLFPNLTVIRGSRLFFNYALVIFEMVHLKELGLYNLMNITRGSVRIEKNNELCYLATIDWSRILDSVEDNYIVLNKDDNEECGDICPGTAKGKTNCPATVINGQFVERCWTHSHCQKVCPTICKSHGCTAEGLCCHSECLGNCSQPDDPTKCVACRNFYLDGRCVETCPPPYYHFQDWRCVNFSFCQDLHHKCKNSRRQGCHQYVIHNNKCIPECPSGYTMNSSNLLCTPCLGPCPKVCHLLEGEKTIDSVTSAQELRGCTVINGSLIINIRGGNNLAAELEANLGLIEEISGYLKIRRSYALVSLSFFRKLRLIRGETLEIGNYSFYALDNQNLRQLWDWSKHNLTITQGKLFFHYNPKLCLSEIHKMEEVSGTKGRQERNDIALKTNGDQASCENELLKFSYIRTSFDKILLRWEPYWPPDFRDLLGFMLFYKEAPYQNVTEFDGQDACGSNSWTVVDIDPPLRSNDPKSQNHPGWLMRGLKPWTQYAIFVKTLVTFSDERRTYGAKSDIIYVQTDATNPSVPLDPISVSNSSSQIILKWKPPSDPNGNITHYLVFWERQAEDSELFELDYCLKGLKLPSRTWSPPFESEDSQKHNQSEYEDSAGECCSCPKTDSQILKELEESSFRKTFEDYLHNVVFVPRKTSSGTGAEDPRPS
# Sequence of Insulin receptor (Homo sapiens) (P06213 763-1382 limits assumed): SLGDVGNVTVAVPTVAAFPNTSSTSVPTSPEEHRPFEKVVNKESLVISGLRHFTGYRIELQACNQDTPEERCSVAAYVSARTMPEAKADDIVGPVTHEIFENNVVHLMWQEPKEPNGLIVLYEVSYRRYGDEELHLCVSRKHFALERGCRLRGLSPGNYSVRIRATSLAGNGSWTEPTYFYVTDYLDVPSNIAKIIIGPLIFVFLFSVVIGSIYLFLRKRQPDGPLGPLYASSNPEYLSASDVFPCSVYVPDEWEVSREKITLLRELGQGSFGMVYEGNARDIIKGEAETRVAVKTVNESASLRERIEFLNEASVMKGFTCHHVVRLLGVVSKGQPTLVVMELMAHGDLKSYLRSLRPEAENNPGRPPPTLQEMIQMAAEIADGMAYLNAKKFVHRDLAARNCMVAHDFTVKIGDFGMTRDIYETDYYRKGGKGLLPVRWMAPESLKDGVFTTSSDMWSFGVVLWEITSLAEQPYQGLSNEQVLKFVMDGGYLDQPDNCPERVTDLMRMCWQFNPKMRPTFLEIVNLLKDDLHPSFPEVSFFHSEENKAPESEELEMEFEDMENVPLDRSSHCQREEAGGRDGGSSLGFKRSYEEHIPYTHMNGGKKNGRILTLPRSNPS
smiles,measurement,setting,value
Nc1ncnc2[nH]nc(Nc3ccc(F)cc3)c12,residual activity,[1],97%
same,residual activity,[2],107%
same,residual activity,[3],102%
same,residual activity,[4],91%
same,residual activity,[5],101%
same,residual activity,[6],77%
same,residual activity,[7],58%
same,residual activity,[8],107%
same,residual activity,[9],74%
same,residual activity,[10],109%
same,residual activity,[11],112%
same,residual activity,[12],105%
same,residual activity,[13],115%
same,residual activity,[14],108%
same,residual activity,[15],141%
